Test results taken from PubChem BioAssay (NCI).
About 83,000 compounds went through this panel and 20% of them were active in at least one assay; those are over-represented in the sample as a whole.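 Treatment: one concentration, 48 hours, 96-well format. Scoring: percent growth, with anything below 10 considered active.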 Values without a mark were called inactive. Calls of active or inactive are those of the source.

Assays:
Test in all cases: NCI-60 one-dose screen, 48 h (100 = growth as untreated, 0 = no growth, -100 = all killed)
Conditions in all cases: 10 µM unless noted
NCI-H23 lung = system: NCI-H23 lung
NCI-H226 lung = system: NCI-H226 lung
NCI-H322M lung = system: NCI-H322M lung
HOP-62 NSCLC = system: HOP-62 NSCLC
NCI-H460 lung = system: NCI-H460 lung
HOP-92 NSCLC = system: HOP-92 NSCLC
NCI-H522 lung = system: NCI-H522 lung
A549/ATCC NSCLC = system: A549/ATCC NSCLC
786-0 renal = system: 786-0 renal
DU-145 prostate = system: DU-145 prostate
K-562 leukemia = system: K-562 leukemia
MALME-3M melanoma = system: MALME-3M melanoma
MDA-MB-231 breast = system: MDA-MB-231 breast
RXF 393 renal = system: RXF 393 renal
SF-268 CNS = system: SF-268 CNS
SF-295 CNS = system: SF-295 CNS
SF-539 CNS = system: SF-539 CNS
UACC-257 melanoma = system: UACC-257 melanoma
M14 melanoma = system: M14 melanoma

SMILES | growth (NCI-H23 lung) | growth (NCI-H226 lung) | growth (NCI-H322M lung) | growth (HOP-62 NSCLC) | growth (NCI-H460 lung) | growth (HOP-92 NSCLC) | growth (NCI-H522 lung) | growth (A549/ATCC NSCLC) | growth (786-0 renal) | growth (DU-145 prostate) | growth (K-562 leukemia) | growth (MALME-3M melanoma) | growth (MDA-MB-231 breast) | growth (RXF 393 renal) | growth (SF-268 CNS) | growth (SF-295 CNS) | growth (SF-539 CNS) | growth (UACC-257 melanoma) | growth (M14 melanoma)
Cl.Fc1c[c-]c(-c2ccccn2)c(F)c1.[Pt].c1ccc([PH+](c2ccccc2)c2ccccc2[PH+](c2ccccc2)c2ccccc2)cc1 | -84.6% (active) | -70% (active) | -99.4% (active) | -62.2% (active) | -73.2% (active) | -68% (active) | -63% (active) | -68.9% (active) | -73.9% (active) | -98.9% (active) | 0.976% (active) | -83.8% (active) | -93.3% (active) | -86.8% (active) | -72.3% (active) | -90.8% (active) | -93.6% (active) | -71.8% (active) | -72.5% (active)
C[C@H]1[C@H]2C3=CC[C@@H]4[C@@]5(C)C/C(=C/c6ccncc6)C(=O)C(C)(C)[C@@H]5CC[C@@]4(C)[C@]3(C)CC[C@@]2(C(=O)N2CCN(C)CC2)CC[C@@H]1C | 93.2% | 85.5% | 78.2% | 74.7% | 68.3% | 42.8% | 70% | 63.9% | 81.4% | 89.3% | 40.2% | 102% | 81.4% | 83.8% | 82.4% | 87.7% | 83.2% | 83.6% | 65.7%
CCOc1cc(C2C(Cl)C(=O)N2n2cnnc2)ccc1O (centres undefined) | 97.2% | 106% | 97% | 74% | 104% | 91.9% | 86.2% | 90.5% | 92.7% | 110% | 104% | 99.5% | 106% | 93.4% | 92.4% | 105% | 101% | 88.9% | 95.4%
CN(C)c1ccc(/C=N/NC(=O)COc2cc(=O)n(C)c3ccccc23)cc1 | 93.5% | 105% | 105% | 95.7% | 110% | 93.5% | 96.7% | 110% | 105% | 110% | 103% | 98.4% | 97.1% | 93.4% | 105% | 102% | 100% | 112% | 101%
NS(=O)(=O)Oc1ccc(NC(=O)C23CC4CC(CC(C4)C2)C3)cc1Cl | 101% | 91.3% | 104% | 92.1% | 103% | 87.6% | 75.8% | 93.7% | 98.2% | 99.8% | 94.6% | 97.6% | 90.5% | 111% | 88.1% | 101% | 87.3% | 90.2% | 97.3%
C=CCOc1cccc(/C=C2\SC(=Nc3ccc(O)cc3)NC2=O)c1 | 40.2% | -9.25% (active) | 53.5% | 25.6% | 2.23% (active) | 30.8% | -10.9% (active) | 18.6% | 11.2% | 5.29% (active) | 5.21% (active) | 58.3% | -12.1% (active) | -12.8% (active) | 19.3% | 7.15% (active) | -38.1% (active) | 68.4% | 9.92% (active)
CN1C[C@@H](c2ccc(Cl)cc2)[C@]2(NC(=S)N(c3ccc(F)c(Cl)c3)C2=O)[C@@]12C(=O)NC1C=CC(Cl)=C[C@H]12 (some centres undefined) | 51.9% | 59.8% | 74.6% | 79.8% | 32.8% | -7.71% (active) | 43.2% | 53% | -68% (active) | 67.3% | 10.3% | 91.2% | 31.6% | 21.3% | 54% | 46.8% | 73.5% | 65% | -31.2% (active)
Cl.[Pt].[c-]1ccccc1-c1ccccn1.c1ccc(P(c2ccccc2)C([PH+](c2ccccc2)c2ccccc2)[PH+](c2ccccc2)c2ccccc2)cc1 | 5.59% (active) | 7.37% (active) | 12.5% | 25.1% | 5.2% (active) | -17% (active) | 9.94% (active) | 14.6% | 22.8% | 24.1% | 11% | -9.83% (active) | -8.43% (active) | 11.3% | 27.6% | 7.09% (active) | 8.54% (active) | 15.5% | 19.2%
NC(=S)c1csc(CCNC(=O)c2ccccc2)n1 | 100% | 116% | 108% | 109% | 109% | 97.3% | 106% | 90.1% | 98.2% | 129% | 110% | 125% | 107% | 128% | 111% | 96.9% | 114% | 94.2% | 110%
Clc1ccc2c(NCCCN3CCN(c4nc(N5CCOCC5)nc5ccccc45)CC3)ccnc2c1 | 73.8% | 75.7% | 30% | 42.6% | 4.92% (active) | 12.2% | 13% | 24% | -36% (active) | 27.1% | -46.2% (active) | -82% (active) | -34.5% (active) | -76.6% (active) | 46.7% | -46.7% (active) | -82.7% (active) | -68.3% (active) | -80.3% (active)
OC(c1cccc(OCc2ccccc2)c1)c1nnc(-c2ccccc2)o1 (centres undefined) | 83% | 66.9% | 120% | 107% | 96% | 80.9% | 79.2% | 95.1% | 100% | 107% | 91% | 92.1% | 89.9% | 95.5% | 95.3% | 64% | 93.1% | 94.5% | 105%
C[C@@H]1C(=O)N(C[C@H](Cc2ccccc2)N(Cc2ccccc2)Cc2ccccc2)[C@]1(Cc1ccccc1)C(=O)OC(C)(C)C | 42% | 47.8% | 87.9% | 81.6% | 54% | 46.3% | 50.9% | 60% | 72.6% | 77.6% | 51.6% | 88% | 61.9% | 68.5% | 69.8% | 40.3% | 91% | 45.1% | 75.4%
O=C1Nc2ccc(Cl)cc2/C1=N/N=C/c1c[nH]c2ccccc12 | 86.1% | 81.9% | 75.5% | 80.4% | 72% | 93.1% | 73.2% | 87.2% | 95.8% | 64.2% | 88.4% | 82.8% | 64.3% | 62.7% | 76.2% | 103% | 82.6% | 98.8% | 72%
COc1cc2cc(Oc3ccc(NC(=O)Nc4cc(C(F)(F)F)cc(C(F)(F)F)c4)cc3)c(C)nc2cc1OCCN1CCCCC1 | -73.3% (active) | 22.1% | -87.1% (active) | -50% (active) | -78% (active) | 42.2% | -53% (active) | -64.9% (active) | -83.6% (active) | -95% (active) | -49.3% (active) | -86.2% (active) | -97.3% (active) | 31.8% | -49.3% (active) | -81.8% (active) | -94% (active) | -47.4% (active) | -79.6% (active)
CN1C(=O)CCC(N2C(=O)c3cccc(NCCOCCOCCNC(=O)c4cc5c(o4)C(=O)c4ccccc4C5=O)c3C2=O)C1=O (centres undefined) | -52.7% (active) | -72.1% (active) | -93% (active) | -59.1% (active) | -73.1% (active) | 65% | -35% (active) | -45% (active) | 8.13% (active) | -95.3% (active) | 10.5% | -97.4% (active) | -3.68% (active) | -34.6% (active) | -0.714% (active) | -88.1% (active) | -80.4% (active) | -85.1% (active) | -67.2% (active)
N#C/C(=C\c1ccc2c(c1)OCO2)n1nnc2ccccc21 | 10.9% | 8.93% (active) | 9.39% (active) | 28.7% | 0.341% (active) | -2.71% (active) | 14% | 17.1% | 6.58% (active) | -38% (active) | 14.2% | 25.8% | -31.9% (active) | -44.8% (active) | 22.9% | -5.56% (active) | -61.4% (active) | 64.4% | 2.76% (active)
